Only some compounds are listed: those with a hit (about 2.6% of all), similar ones and a draw of the others.
KCNH2 3.1 inh: blocks the human KCNH2 3.1 channel isoform. AID 720553. U2OS KCNH2 3.1, thallium flux FluxOr; active compounds read low. activity change, % (tested at about 1.8 µM). actives 0.95% (n = 340,000);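 active means maximum activity change below -70%; inconclusive means maximum activity change from -70% to -50%; inactive means maximum activity change above -50%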;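 further: thallium influx rate constant from kinetic fluorescence after stimulation buffer; on the % scale 0 is the no-effect control and ±100 the full control effect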
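Thallium flux read-out: FluxOr dye with Red40 quencher in HBSS/HEPES, 45 min at RT. Rate constants from kinetic reads were normalized to positive and negative DMSO controls. Cells: U2OS virally expressing the 3.1 isoform.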
p53 reactivation: restores transcriptional activity of mutant p53; H1299 p53-A138V BP100-luciferase reporter, luminescence, 24 h; actives 0.063% (n = 320,000); Potency, µM (series often up to 92.2 µM), for the others: at the highest dose activity change, positive = activation, usual class: activators; further: potency means the concentration at half of the fitted maximal effect; % of control where 0% means no effect; nearly all actives have a fitted effect of over 45% in size
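H1299 (p53-null), stable ts p53-A138V + BP100-Luc; 1000 cells/well, Opti-MEM/10% FBS; cpd 4 pt, 1:5; 24 h, 37 deg C, 5% CO2; detection reagent 10 min RT; luminescence.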
TRPV1 PAM: enhances activation of the human vanilloid receptor TRPV1. actives 0.02% (n = 320,000). potentiation, % at 8.33 µM. Q8NER1. TRPV1-expressing cells, Fluo-8 calcium influx, capsaicin EC20 potentiation; in the data active means potentiation above about 80%; inconclusive means between about 30% and that limit; further: 0% is about no effect
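TRPV1-expressing cells were cultured overnight at 35.5C and loaded with Fluo-8 calcium dye for 40 to 90 min at room temperature. After a 10 s baseline, compound was added and calcium influx was read kinetically for 3 min (ex 480/em 520 nm).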
KCNH2 WT inh: blocks the wildtype human KCNH2 potassium channel; Q12809; U2OS, BacMam KCNH2, thallium flux FluxOr; active compounds read low; activity change, % at 1.84 µM; actives 0.37% (n = 340,000); AID 720551;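 active means maximum activity change below -70%; inconclusive means maximum activity change between -70% and -50%; inactive means maximum activity change above -50%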; further: on the % scale 0 is the no-effect control and ±100 the full control effect
Target sequence (Q12809 whole entry, looked up): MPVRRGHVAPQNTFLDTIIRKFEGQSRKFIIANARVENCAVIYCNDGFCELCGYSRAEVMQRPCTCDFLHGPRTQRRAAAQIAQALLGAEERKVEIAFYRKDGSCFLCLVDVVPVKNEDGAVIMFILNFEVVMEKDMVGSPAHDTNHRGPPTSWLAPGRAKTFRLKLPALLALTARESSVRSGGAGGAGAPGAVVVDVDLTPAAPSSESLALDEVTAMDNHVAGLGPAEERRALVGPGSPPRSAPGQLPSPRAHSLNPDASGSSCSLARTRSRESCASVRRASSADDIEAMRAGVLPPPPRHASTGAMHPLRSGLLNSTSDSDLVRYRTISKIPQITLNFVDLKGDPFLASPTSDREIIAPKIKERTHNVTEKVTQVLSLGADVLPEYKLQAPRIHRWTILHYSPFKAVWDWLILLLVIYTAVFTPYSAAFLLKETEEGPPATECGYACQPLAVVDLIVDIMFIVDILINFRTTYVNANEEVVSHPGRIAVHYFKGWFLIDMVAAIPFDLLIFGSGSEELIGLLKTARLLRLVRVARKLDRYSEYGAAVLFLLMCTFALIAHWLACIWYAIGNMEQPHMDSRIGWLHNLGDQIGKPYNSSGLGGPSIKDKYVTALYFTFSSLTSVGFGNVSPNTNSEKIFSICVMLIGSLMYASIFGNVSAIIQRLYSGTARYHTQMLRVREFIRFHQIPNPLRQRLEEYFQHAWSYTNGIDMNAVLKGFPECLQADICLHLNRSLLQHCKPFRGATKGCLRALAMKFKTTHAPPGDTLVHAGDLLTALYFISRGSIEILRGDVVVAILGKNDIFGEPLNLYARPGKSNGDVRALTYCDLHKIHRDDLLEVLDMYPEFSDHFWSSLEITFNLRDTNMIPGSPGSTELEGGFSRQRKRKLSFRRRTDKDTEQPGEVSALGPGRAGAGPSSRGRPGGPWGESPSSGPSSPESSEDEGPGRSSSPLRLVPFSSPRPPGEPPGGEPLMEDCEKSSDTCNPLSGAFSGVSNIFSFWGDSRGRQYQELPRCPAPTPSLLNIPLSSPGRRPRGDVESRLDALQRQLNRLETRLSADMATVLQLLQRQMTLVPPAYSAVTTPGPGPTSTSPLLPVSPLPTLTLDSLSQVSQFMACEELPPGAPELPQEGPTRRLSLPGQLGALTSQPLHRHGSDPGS
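U2OS cells transduced with wild-type KCNH2 virus are loaded with FluxOr dye for 45 min, and thallium flux is measured in kinetic reads before and after stimulation buffer. Rate constants are normalized to DMSO controls.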
TRPV1 ag: human TRPV1 agonism | Q8NER1 | actives 0.19% (n = 320,000) | activation, % at 8.33 µM | TRPV1-expressing cells, Fluo-8 calcium influx, agonist mode | AID 540275; in the data active means activation above about 80%; inconclusive means between about 30% and that limit; further: 0% is about no effect
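Cells expressing TRPV1 were dye-loaded with Fluo-8 and read kinetically: 10 s baseline, 3 min after compound (agonist portion), then 2 min after EC20 capsaicin (allosteric enhancer portion). Calcium-bound dye fluorescence at 480/520 nm.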
ClpP mod: qHTS Assay for Activators of ClpP | purified B. subtilis ClpP, FRET peptide cleavage, 20 min | Potency, µM (series often up to 57.5 µM), inactives show at the top dose activity change, negative = active | ATP-dependent Clp protease proteolytic subunit (Bacillus subtilis (strain 168)), P80244 | actives 1.9% (n = 340,000); active means well fitted falling curve with a large enough effect; inconclusive means small, poorly fitted or top-dose-only effect; inactive means no such curve, though single readings can be large or run the other way; further: potency means the concentration at half of the fitted maximal effect; the source files actives as falling curves though it sought activators and does not explain the sign; nearly all actives have a fitted effect of over 65% in size
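FRET quenching reversal measured ClpP activation: 10 microg/mL B. subtilis ClpP at pH 8 with the FRET-FV decapeptide, read at 430 nm after 320 nm excitation. The 20-min minus 0-min signal was scaled between DMSO/no-enzyme wells and ADEP (5.8 microM final).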
ClpP validation: validation of B. subtilis ClpP protease hits (inhibitors). actives 40% (n = 470). shares compounds with ClpP mod. purified B. subtilis ClpP, FRET-FV substrate cleavage, 20 min. Potency, µM (doses to about 57.5 µM), for inactives: at the top dose activity change, negative = inhibition, usual class: inhibitors; further: potency means the concentration at half of the fitted maximal effect; on the % scale 0 is the no-effect control and ±100 the full control effect; nearly all actives have a fitted effect of over 70% in size
* = called active by the depositor; ? = inconclusive; / = no result given. Unless noted, the call rests on the fitted dose curve; in most records, active means well fitted curve in the direction sought with a large enough effect; inconclusive means small, poorly fitted or top-dose-only effect, or another doubt; inactive means no such curve, though single readings can be large; an effect the other way counts as inactive or inconclusive.

SMILES | KCNH2 3.1 inh | p53 reactivation | TRPV1 PAM | KCNH2 WT inh | TRPV1 ag | ClpP mod | ClpP validation
Cc1nc2ccccn2c1C(=O)Nc1ccc2c(c1)OCCO2 | -1 | ? | -8 | -7 | 1 | ? | -2%
CCOc1ccc(NC(=O)CSc2nnc(-c3ccc(C)cc3)c(-c3ccc(C)cc3)n2)cc1 | / | / | / | / | / | -2% | /
Cc1cccc(-n2ccnc2SCC(=O)Nc2ccc3c(c2)OCO3)c1 | / | / | / | / | / | -1% | /
O=C(Nc1cccc(Cl)c1Cl)c1cc(S(=O)(=O)NCc2ccc3c(c2)OCO3)ccc1F | / | / | / | / | / | 56% | ?
CCOC(=O)CC/C(C)=N\N=C1\SC(CC(=O)O)C(=O)N1c1ccccc1 (configuration not stated) | 8 | -4% | 12 | 2 | -2 | / | /
Cc1cccc(NC(=O)c2ccccc2C(=O)Nc2cccc(C)c2)c1 | -9 | / | / | 3 | / | 168% | -2%
COc1ccc(Cl)cc1NC(=O)CSc1nccn1-c1ccc(Cl)cc1 | / | / | / | / | / | -1% | /
CC(C)(C)NC(=O)C(c1ccc(-c2ccccc2)cc1)n1c(=O)c(-c2cc3ccccc3[nH]2)nc2ccccc21 (configuration not stated) | / | / | / | / | / | 63% | 20%
Cc1cc2nc(-c3cc(NC(=O)c4cc5ccccc5o4)ccc3Cl)oc2cc1C | / | / | / | / | / | 3.2µM* | 19µM*
COc1cc2c(NC3CCN(C)CC3)nc(N3CCN(C)CC3)nc2cc1OCCCN(C)C | / | / | / | / | / | 4% | /
COc1ccccc1NC(=O)c1oc2ccccc2c1NC(=O)c1ccco1 | 0 | 7% | -2 | 5 | 10 | 148% | 22µM*
O=C1Nc2ccc(F)cc2C12Nc1ccccc1-c1nnc(SCc3ccccc3F)nc1O2 (configuration not stated) | -3 | 13% | 1 | -11 | 1 | 40% | 10%
CCc1ccc(N(C)S(=O)(=O)c2ccc3[nH]cc(C(=O)NCC4CCCO4)c(=O)c3c2)cc1 (configuration not stated) | / | / | / | / | / | -19% | /
CC1CN(C(=O)Nc2ccc3c(c2)OCCO3)CC(C)O1 (configuration not stated) | 5 | 30% | 8 | -1 | 3 | 3.5µM* | -1%
COc1cccc(-c2cn3c(n2)sc2cc(C(=O)NC4CCCCC4)ccc23)c1 | / | / | / | / | / | ? | 24µM*
COc1ccc(S(=O)(=O)N2CCN(CC(=O)Nc3cc(OC)cc(OC)c3)CC2)cc1 | -2 | 4% | 1 | -2 | -4 | 66% | 1%
COc1ccc(-c2[nH]c(-c3ccc4c(c3)OCO4)nc2-c2ccccc2)cc1 | -18 | 1% | 1 | 1 | 10 | 2.5µM* | 24µM*
Cc1cc(NC(=O)COC(=O)c2ccc(OC(F)(F)F)cc2)no1 | -13 | 7% | -4 | -4 | 0 | 1% | /
Nc1c(C(=O)Nc2cccc(Cl)c2Cl)sc2nc(-c3cccnc3)ccc12 | -4 | 12% | 18 | -7 | -9 | 4µM* | 0%
Cc1ccc(NC(=O)C2COc3ccccc3O2)cc1 (configuration not stated) | -17 | -20% | -1 | -26 | ? | 2% | /
Fc1ccc2nc(Nc3nc4c(F)cc(F)cc4s3)sc2c1 | -1 | 16% | 5 | -3 | -3 | 8.9µM* | ?
CC(C)C[C@H]1COc2cc(N3CCC[C@H]3CO)ccc2S(=O)(=O)N1 | / | / | / | / | / | -4% | /
CCCNC(=O)c1ccc(C2SCC(=O)N2Cc2ccccc2)cc1 (configuration not stated) | / | -8% | -16 | 11 | 2 | 2.5µM* | -1%
Cc1cccc(C)c1NC(=O)C(c1ccc(-c2ccccc2)cc1)n1c(=O)c(-c2cc3ccccc3[nH]2)nc2ccccc21 (configuration not stated) | / | / | / | / | / | 40% | 11%
Cc1ccc(S(=O)(=O)N2CCN(C(=O)CN3CCCSc4ccccc43)CC2)cc1 | -17 | 1% | -3 | 16 | 7 | 40% | -3%
SMILES | KCNH2 3.1 inh | p53 reactivation | TRPV1 PAM | KCNH2 WT inh | TRPV1 ag | ClpP mod | ClpP validation
CCOc1ccc(N(C(=O)CNC(=O)c2ccco2)C(C(=O)NC2CCCC2)c2ccco2)cc1 (configuration not stated) | 10 | 26% | 5 | -11 | 1 | 3.2µM* | 0%
CCOC(=O)CSc1nc2sc3c(c2c(=O)n1-c1ccc(OCC)cc1)CCN(C)C3 | 5 | ? | 4 | 1 | 6 | -22% | /
COc1ccccc1CNC(=O)CS(=O)(=O)Cc1nc(-c2ccccc2C)oc1C | / | / | / | / | / | 32% | /
COc1ccc(-c2oc3ncn4nc(COc5ccc(Cl)cc5)nc4c3c2-c2ccc(OC)cc2)cc1 | / | / | / | / | / | 35% | ?
Cc1ccc(NC(=O)c2ccc(-c3ccccc3)s2)cc1 | / | / | / | / | / | 47% | -9%
COc1ccc(/C=C/C(=O)NCCCN2CCOCC2)cc1 | 5 | -1% | -3 | -2 | 0 | / | /
CCNc1nc(NCC)n2c(SCC(=O)Nc3ccc(OC)c(OC)c3)nnc2n1 | -8 | 5% | 21 | -14 | 2 | 46% | 0%
CCN(CC)c1ccc(C(=C2C=CC(=[N+](CC)CC)C=C2)c2ccc(S(=O)(=O)O)cc2S(=O)(=O)[O-])cc1 | 1 | / | / | -11 | / | 0% | /
COc1ccc(NC(=O)c2cc(-c3ccccc3Cl)no2)cc1 | -15 | 16% | -11 | -3 | ? | 5% | /
O=C(Cc1ccc(Br)cc1)OCC(=O)c1ccc[nH]1 | -4 | 7% | / | -8 | / | 5% | /
Cc1cc(C)n2nc(-c3sccc3-n3c(C)ccc3C)cc2n1 | -2 | ? | 5 | 1 | 2 | 36% | ?
CC(=O)Nc1ccc(-c2cc(-c3ccc(NC(C)=O)cc3)nc(-c3ccccc3)n2)cc1 | 11 | 0% | -14 | -9 | 8 | 7.9µM* | 24µM*
CCOc1ccc(Oc2ccc(NS(=O)(=O)c3ccc(CCC(=O)O)cc3)cc2)cc1 | 10 | / | / | 16 | / | -3% | /
CCc1ccc(NC(=O)c2sc3nc(C)cc(C)c3c2NC(=O)c2ccccc2OC)cc1 | / | / | / | / | / | 41% | 24µM*
CCOC(=O)N1CCC(Nc2nc3ccccc3n3nnnc23)CC1 | 13 | 6% | ? | 1 | 0 | 25µM* | 19µM*
O=c1oc2ccc3ccccc3c2cc1-c1nnc(Nc2cccc(F)c2)s1 | / | / | / | / | / | 1% | /
CCN(CC(=O)Nc1ccccc1C(F)(F)F)CC(=O)c1[nH]c(C)c(C(C)=O)c1C | -4 | / | / | -2 | / | -2% | /
COC(=O)CN1CCN(C(=O)c2ccc(F)cc2)c2ccccc2C1 | 4 | -2% | -9 | 4 | -2 | 176% | 1%
O=C(NCc1ccccc1)C(c1cc2ccccc2o1)n1c(=O)c(-c2cc3ccccc3[nH]2)nc2ccccc21 (configuration not stated) | / | / | / | / | / | 38% | -4%
O=C(Cn1c2ccccc2c2nc3n(c(=O)c21)CCS3)Nc1ccccc1C(F)(F)F | 23 | 0% | -6 | 6 | -1 | / | /
CN(C)c1cccc(C(=O)Nc2ccc(-c3nc4ccccc4s3)cc2)c1 | / | / | / | / | / | 3.5µM* | -1%
CCC(C)NC(=O)CCC(=O)Nc1ccc2nc(N3CCOCC3)cc(C)c2c1 (configuration not stated) | -25 | 10% | 18 | -15 | -1 | ? | /
CCC(C)NC(=O)c1cnn2c(C)c3c(nc12)CCCC3 (configuration not stated) | 16 | 8% | -17 | 4 | 23 | 10µM* | 22µM*

Source: PubChem
